Shiga toxin inh: inhibitors of Shiga toxin in Vero cells | Vero cells, Shiga toxin protein synthesis inhibition reporter | inhibition, % at 38.7 µM | 290,000 tested, 9.2% active | AID 2315; in the data active = inhibition mostly above about 28%, no sharp cut-off; inactive = mostly below about 43%; also: 0% is about no effect
NS1 inh: inhibitors of influenza NS1 protein function. Potency, µM (top dose mostly 46.1 µM), inactives show top-dose activity, positive = more growth. 270,000 tested, 0.4% active; calls by dose curve; also: potency is read from the fitted curve at half-maximal effect; actives are rising curves; nearly all actives have a fitted effect of over 50% in size
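OD600 was taken as the measure of yeast growth restored by compound in an NS1-expressing S. cerevisiae strain. Cells had been washed out of glucose medium and diluted 1:100 into galactose -URA medium, pH 6.0.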
CHX counter: counter-screen hit for Shiga toxin inhibitors, cycloheximide; cell reporter, cycloheximide protein synthesis inhibition counterscreen; max response, %; 300,000 tested, 12% active; AID 2314; in the data active = max response mostly above about 13%, no sharp cut-off; inactive = mostly below about 14%; also: read at 38.3 µM for the half of the compounds with a filed dose; 0% is about no effect
Pf growth 96h: P. falciparum growth inhibition at 96 hour, primary screen for plastid delayed-death inhibitors. 320,000 tested, 6.9% active. P. falciparum luciferase reporter growth, 96 h. Potency, µM (highest dose often 28.7 µM), inactives show at the highest dose activity change, negative = inhibition, most hits filed as inhibitors; also: potency is read from the fitted curve at half-maximal effect; % is scaled to controls: 0 for no effect and ±100 for the full control effect
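Erythrocytes infected with luciferase-expressing P. falciparum were dispensed at 2% hematocrit and 0.05% parasitemia (final), then incubated with compounds 96 hours at 37 C in 5% CO2. Luminescence after detection reagent addition reported growth.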
Pf growth 48h: P. falciparum growth inhibition at 48 hours (one generation) | Potency, µM (doses to about 28.7 µM), without a hit: at the top dose activity change, negative = inhibition, hits mostly inhibitors | P. falciparum luciferase growth in erythrocytes, 48 h | 310,000 tested, 5.9% active | AID 504832; also: potency is read from the fitted curve at half-maximal effect; % is scaled to controls: 0 for no effect and ±100 for the full control effect
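Luciferase-expressing P. falciparum in infected erythrocytes (2% hematocrit, 0.1% parasitemia final) in RPMI 1640/0.5% Albumax were exposed to compound for 48 hours at 37 C, 5% CO2; growth read as luminescence.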
Sm TGR inh: blocks Schistosoma mansoni thioredoxin glutathione reductase; AID 485364; Potency, µM (top dose mostly 114 µM), without a hit: at the top dose activity change, negative = inhibition, most hits filed as inhibitors; purified TGR, DTNB reduction, TNB absorbance 405 nm; Q962Y6; 360,000 tested, 3% active; also: potency is read from the fitted curve at half-maximal effect; % is scaled to controls: 0 for no effect and ±100 for the full control effect; nearly all actives have a fitted effect of over 60% in size
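Kinetic colorimetric format: TGR-catalysed, NADPH-driven DTNB reduction monitored via TNB absorbance. Enzyme dispensed at 20 nM; compound exposure 15 min at room temperature before reaction start.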
Starred values were filed as active, the others as inactive. An excerpt weighted towards active compounds, which were near 21% of everything screened. Unless noted, calls follow the shape of the dose curve; as a rule, active = well fitted curve in the direction sought with a large enough effect; inconclusive = small, poorly fitted or top-dose-only effect, or another doubt; inactive = no such curve, though single readings can be large; an effect the other way counts as inactive or inconclusive.

Screening CCN1CCc2c(OCC(=O)N3N=C(c4cccs4)CC3c3ccc(F)cc3)cccc2C1=O (configuration not stated) returned Shiga toxin inh -0.9, NS1 inh 1.8%, CHX counter -2.9, Pf growth 96h inconclusive, Pf growth 48h 9.28µM* and Sm TGR inh 2.4%.
`CC(=O)c1ccc(S(=O)(=O)Nc2ccccc2C(=O)NC2CC2)cc1` gave Pf growth 96h 1.7%, Pf growth 48h 2.0% and Sm TGR inh -20.5%.
`Cc1cc(=O)oc2c(N)c(O)ccc12` gave Shiga toxin inh 37.6*, NS1 inh -33.6%, CHX counter 16.9, Pf growth 96h inconclusive, Pf growth 48h -8.1% and Sm TGR inh 1.2%.
`COc1ccccc1NC(=O)c1ccc(Br)o1` gave Shiga toxin inh 31.3, NS1 inh -36.4%, CHX counter 13.7*, Pf growth 96h -6.8%, Pf growth 48h 17.6% and Sm TGR inh 0.7%.
Cc1cc(/C=C2\SC(=Nc3ccc(F)cc3)NC2=O)c(C)n1-c1ccc(S(N)(=O)=O)cc1 was read as Shiga toxin inh -24.8, NS1 inh inconclusive, CHX counter -3.0, Pf growth 48h 13.1µM* and Sm TGR inh -19.1%.
CCOc1ccc(/C(C)=N/N2C(=O)C(CC(=O)Nc3ccc(OC)cc3[N+](=O)[O-])SC2=Nc2cccc(C)c2C)cc1 (configuration not stated) was read as Shiga toxin inh -9.5, NS1 inh 22.0%, CHX counter -0.9, Pf growth 96h 2.33µM*, Pf growth 48h 2.08µM* and Sm TGR inh 17.8µM*.
`COc1ccc(NC(=O)c2ccccc2)cc1` gave Pf growth 96h 145.5%, Pf growth 48h inactive and Sm TGR inh -0.6%.
Cc1ccc(C(NC(=O)c2ccccc2)C(Cl)(Cl)Cl)cc1 (configuration not stated) was read as Shiga toxin inh 26.6, NS1 inh 13.1%, CHX counter -2.8, Pf growth 96h inconclusive, Pf growth 48h 11.7µM* and Sm TGR inh -0.2%.
COc1cccc(NC(=O)[C@H](Cc2ccccc2)NC(=O)[C@@H]2Cc3ccccc3CN2)c1 was read as Shiga toxin inh 41.4, NS1 inh 29.0%, CHX counter 25.7*, Pf growth 96h 46.7%, Pf growth 48h inconclusive and Sm TGR inh 0.6%.
`CCN(CC)c1ccc(/C=N/NC(=O)c2c[nH]c3ccccc23)cc1` gave Shiga toxin inh 39.9*, NS1 inh -5.1%, CHX counter 34.9*, Pf growth 96h -12.6%, Pf growth 48h inconclusive and Sm TGR inh -6.6%.
Screening CCN1CCc2c(sc(NC(=O)c3ccc(S(=O)(=O)N4CCOCC4)cc3)c2C(=O)OC)C1 returned Shiga toxin inh 29.4, NS1 inh -2.0%, CHX counter -4.8, Pf growth 48h inconclusive and Sm TGR inh 3.9%.
For O=C(CN(c1ccccc1)S(=O)(=O)c1ccccc1[N+](=O)[O-])N1CCCC1 the results were Shiga toxin inh -11.1, NS1 inh -3.5%, CHX counter -7.7, Pf growth 96h 48.7%, Pf growth 48h inconclusive and Sm TGR inh -0.3%.
For CCOC(=O)C1CCN(C(=O)c2cc3cc4cc(OC)ccc4nc3o2)CC1 the results were Shiga toxin inh 28.7, NS1 inh -16.3%, CHX counter 32.2*, Pf growth 96h 63.5%, Pf growth 48h inconclusive and Sm TGR inh -9.2%.
`CCN(CC)CCCN(Cc1cc2cc3c(cc2[nH]c1=O)OCO3)C(=S)Nc1ccccc1OC` gave Shiga toxin inh -15.4, NS1 inh 1.8%, CHX counter 1.1, Pf growth 96h 41.2%, Pf growth 48h inconclusive and Sm TGR inh 6.0%.
Cc1cccc(C)c1NC(=O)Cn1cc(S(=O)(=O)Cc2ccc(F)cc2)c2ccccc21 was read as Sm TGR inh -3.4%.
`O=C(Nc1ccc(N2CCN(c3ccc(F)cc3)CC2)c(C(=O)O)c1)c1cccs1` gave Sm TGR inh 4.9%.
For COc1ccc(CCC(=O)Nc2ccc3c(c2)OCCO3)cc1 the results were Shiga toxin inh 38.7, NS1 inh -7.4%, CHX counter 26.4*, Pf growth 96h 3.2%, Pf growth 48h 38.5% and Sm TGR inh -1.1%.

Assay outcomes from PubChem.
